In all, about 330,000 compounds went through this assay and about 5,800 (1.8%) were called active.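 Rule for the calls: active = inhibition above about 50% at the single tested dose (limit read from the data); inactive = the rest.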 Many of the other results were omitted from the sample, so actives are more common in it than they were.
target: Sentrin-specific protease 6 (Homo sapiens) (UniProt Q9GZR1); assay: inhibition of human SENP6 catalytic domain – biochemical, luminescence, uHTS, primary screen (AID 2599); conditions: Recombinant SENP6 catalytic domain, aminoluciferin luminescence; at 10 µM; active compounds read high;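 note: plate controls were DMSO wells with enzyme for no effect and DMSO wells lacking enzyme for full effect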
Sequence (Q9GZR1 628-1112 limits assumed): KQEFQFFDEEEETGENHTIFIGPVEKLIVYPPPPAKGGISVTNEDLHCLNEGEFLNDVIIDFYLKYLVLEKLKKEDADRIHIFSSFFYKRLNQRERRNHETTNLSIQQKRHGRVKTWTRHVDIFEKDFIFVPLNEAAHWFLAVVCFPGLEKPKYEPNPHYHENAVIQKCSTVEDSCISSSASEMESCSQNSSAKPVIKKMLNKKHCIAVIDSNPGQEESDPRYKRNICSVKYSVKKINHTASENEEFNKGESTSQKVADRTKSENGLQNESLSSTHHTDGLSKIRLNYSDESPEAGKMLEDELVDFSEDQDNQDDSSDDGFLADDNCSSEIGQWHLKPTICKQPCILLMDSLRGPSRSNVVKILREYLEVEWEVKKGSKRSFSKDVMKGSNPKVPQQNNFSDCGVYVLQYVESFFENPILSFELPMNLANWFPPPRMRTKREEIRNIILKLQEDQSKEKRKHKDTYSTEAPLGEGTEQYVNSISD

Compound | inhibition
CCN1CC=C2C(C#N)=C(N)C(C#N)(C#N)[C@H](c3ccoc3)[C@H]2C1 | 72.9% (active)
O=C(NNc1cc(Cl)cc(Cl)c1)c1c(F)cccc1Cl | -9.66% (inactive)
CCOc1cc2[nH]c(=S)n(CCCN3CCCC3=O)c(=O)c2cc1OCC | -8.53% (inactive)
CC(=O)Nc1ccc(OCCC[n+]2cccc(C(=O)[O-])c2)cc1 | -17.4% (inactive)
O=C(COC(=O)c1ccncc1)c1ccccc1 | -26.7% (inactive)
c1c2c(cc3sc(N4CCCCC4)nc13)OCCO2 | 7.27% (inactive)
C=CCN(c1ccc(C(=O)Nc2cc(C)cc(C)c2)cc1)S(C)(=O)=O | 7.58% (inactive)
CCN(CC)S(=O)(=O)c1ccc(C)c(NC(=O)COc2ccc(Br)cc2Cl)c1 | 9.17% (inactive)
COc1ccc2nc(NC(=O)[C@@H]3CCCN3C(=O)c3cccs3)sc2c1 | 4.51% (inactive)
Oc1ccc(N=Nc2nccs2)c(O)c1 | 87.3% (active)
CC(=C/c1ccccc1)/C=N/NC(=O)c1cc(C)oc1C | 90.1% (active)
Cc1cc(Nc2ccc(Br)cc2)nc2ccccc12 | 0.575% (inactive)
CCOC(=O)CSc1nnc(-c2ccc([N+](=O)[O-])cc2)o1 | 2.93% (inactive)
Cc1c(Cl)cccc1NC(=O)NCCCN1CCCC1=O | 2.62% (inactive)
O=C(CN1CCN(c2cccc(Cl)c2)CC1)Nc1ccc(S(=O)(=O)N2CCOCC2)cc1 | 5.09% (inactive)
Cc1ccccc1NCC(=O)N/N=C\c1ccc([N+](=O)[O-])s1 | 44% (inactive)
COc1ccc(/C=N/OCC(=O)N(Cc2ccccc2)c2ccccc2C(=O)O)cc1 | -17.2% (inactive)
CC(NC(=O)COC(=O)c1ccc2ccccc2n1)c1ccccc1 (stereo not drawn) | -2.28% (inactive)
Cn1c(Nc2cccc(Cl)c2)nc2ccccc21 | 21.9% (inactive)
COc1ccc(Nc2nc(-c3ccccc3)cs2)cc1 | 88.5% (active)
O=C(NC1CC1)C1CCCN(C(=O)NC2CCCCC2)C1 (stereo not drawn) | -5.19% (inactive)

Compound | inhibition
COc1ccc(NC(=O)C2CCC(CNC(=O)[C@@H]3Cc4ccccc4CN3)CC2)cc1 (stereo partly drawn) | -1.01% (inactive)
CCCc1ccc(OCCNC(=O)c2ccco2)cc1 | 14.5% (inactive)
O=[N+]([O-])c1ccc2nc(-c3ccccn3)[nH]c2c1 | 55.5% (active)
O=C(c1ccc(F)cc1)c1cn(Cc2ccc(F)cc2)c2cc3c(cc2c1=O)OCCO3 | -4.67% (inactive)
O=c1c2cc(-c3ccccc3)sc2nc2n1N=C(c1cccs1)CS2 | 73.2% (active)
COc1cccc(NC(=O)CN(C)CC(=O)Nc2ccc3c(c2)CCC3)c1 | -11.1% (inactive)
Cc1ccnc(NC(=O)CNC(=O)c2ccccc2)c1 | 6.25% (inactive)
O=C(Nc1cccc2ccccc12)c1onc2c1CCCC2 | 84% (active)
Cc1c(NC(=O)C(C)OC(=O)c2ccccc2O)c(=O)n(-c2ccccc2)n1C (stereo not drawn) | -6.6% (inactive)
COc1cccc(C(=O)Nc2nc3ccc(S(C)(=O)=O)cc3s2)c1 | 89.1% (active)
O=C(c1cccc(S(=O)(=O)Nc2ccccc2Cl)c1)N1CCN(C(=O)c2ccco2)CC1 | 0.095% (inactive)
Cc1ccc(C(=O)CNc2ccc(F)cc2)cc1 | 6.04% (inactive)
COc1ccc(/C=N/OCc2ccccc2C#N)c(OC)c1 | -10.3% (inactive)
COc1ccccc1OCC(=O)O/N=C(\N)c1ccccn1 | 13.8% (inactive)
O=C(CN1CCCSc2ccccc21)N1CCN(S(=O)(=O)c2cccc(F)c2)CC1 | -22.3% (inactive)
CC(C(=O)NC1CCCCC1)N1C(=O)c2cccc3cccc1c23 (stereo not drawn) | -3.48% (inactive)
COc1ccc(CNC(=O)Cc2ccc(-c3ccccc3)cc2)cc1OC | -23.6% (inactive)
CN(C)S(=O)(=O)c1ccc(N2CCCC2)c(C(=O)Nc2cccc(F)c2)c1 | -13.9% (inactive)
CCN(CC)CCn1c(/N=C/c2cc(Br)ccc2O)nc2ccccc21 | 5.27% (inactive)
Nc1[nH][nH]c(=O)c1N=Nc1ccc2c(c1)OCO2 | 51.5% (active)
O=c1c2ccccc2ncn1/N=C/c1ccccc1 | 85.3% (active)

Compound | inhibition
CCOc1cnc(C(=O)NNC(=O)c2ccccc2Br)o1 | -9.25% (inactive)
CN(CCO)c1ccc(/C=N/Nc2nncc3ccccc23)cc1 | 96.7% (active)
CCCCN(C(=O)COc1ccc(NC(C)=O)cc1)C1CCS(=O)(=O)C1 (stereo not drawn) | -10.3% (inactive)
COc1ccc([N+](=O)[O-])cc1-c1nc2ccccc2nc1-c1ccccc1 | -3.14% (inactive)
O=C(COC(=O)c1ccccn1)Nc1cccc2ccccc12 | -9.05% (inactive)
O=C(COC(=O)c1c2c(nc3ccccc13)CCCC2)c1ccc(Br)s1 | -21.7% (inactive)
CCOC(=O)/C(C#N)=C/c1ccc(N2CCN(Cc3ccccc3)CC2)cc1 | -1.35% (inactive)
CCCCCCSc1ccc(-c2nc3ccc(Cl)cn3c2NCc2ccccc2)cc1 | -0.449% (inactive)
O=C(Nc1ccncc1)c1ccccc1[N+](=O)[O-] | -15.3% (inactive)
O=C(Nc1ccccc1)c1ccc2c(c1)OCCCO2 | 86.7% (active)
Cc1cc2c(cc1C)N(Cc1ccccc1)C1=NCCCN12 | -12.7% (inactive)
COc1ccc(CN(Cc2ccco2)S(=O)(=O)c2ccc(S(=O)(=O)N3CCCC3)cc2)cc1 | 3.07% (inactive)
Cc1ccc2c(c1)N(C(=O)CCC(=O)N1CCc3ccccc3C1)CCO2 | 10.2% (inactive)
CCn1c(SCC(=O)Nc2cccc(F)c2)nnc1-c1cc2cc(Br)ccc2o1 | -0.574% (inactive)
CNC(=O)C1CC(=O)N(c2ccc(OCC(=O)Nc3ccccc3C)cc2)C1 (stereo not drawn) | -8.41% (inactive)
CCOc1cc(CNCc2ccccn2)ccc1OCC(=O)NC(C)(C)C | 4.74% (inactive)
CC(=NCc1ccco1)c1c(C(F)(F)F)[nH]n(-c2nc3ccccc3s2)c1=O | 97.8% (active)
CCCn1nnnc1NCc1ccc(CC)cc1 | -6.18% (inactive)
O=C(O)c1c(NC(=O)N2CCCC2)sc2c1CCCC2 | 9.21% (inactive)
CC(C)c1ccc(C(=O)OC2CCOC2=O)cc1 (stereo not drawn) | -5.48% (inactive)
COc1ccc(NC(=O)C2CCCN(S(=O)(=O)c3cccc4cccnc34)C2)cc1 (stereo not drawn) | -2.53% (inactive)
